Screening results from PubChem BioAssay.
ELG1 genotox: qHTS screen for small molecules that induce genotoxicity in human embryonic kidney (HEK293T) cells expressing luciferase-tagged ELG1; HEK293T ELG1-luciferase reporter, luminescence, 16 h; Potency, µM (highest dose often 46 µM), for the others: at the top dose activity change, positive = activation, hits mostly activators; actives 1.3% (n = 330,000); also: % of control where 0% means no effect; nearly all actives have a fitted effect of over 60% in size
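Step 1: seed 2,000 HEK293T ELG1-luciferase cells per well. Step 2: add compound or DMSO, incubate 16 hr at 37 °C. Step 3: ONE-Glo, 30 min at room temperature, read luminescence.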
SMN2 splice up: qHTS Assay for Enhancers of SMN2 Splice Variant Expression | HEK293 SMN2-luciferase splicing reporter, luminescence, 30-36 h | Potency, µM (doses to about 46.1 µM), without a hit: top-dose activity change, positive = activation, most hits filed as activators | actives 2.8% (n = 210,000) | AID 1458, 2008; also: % of control where 0% means no effect; nearly all actives have a fitted effect of over 55% in size
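HEK293 cells carry an SMN2 minigene-luciferase reporter in which exon 7 inclusion puts luciferase in frame. Cells were seeded at 2000 cells/well, attached for 10-12 hours, then exposed to compounds for 30-36 hours at 37C before ONE-Glo luminescence.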
FLuc modulator: qHTS profiling assay for firefly luciferase inhibitor/activator using purifed enzyme and Km concentrations of substrates (counterscreen for miR-21 project); Luciferin 4-monooxygenase (Photinus pyralis), P08659; purified FLuc, Km substrates, luminescence inhibition; Potency, µM (highest dose often 57.5 µM), for the others: at the top dose activity change, negative = inhibition, hits mostly inhibitors; actives 6.9% (n = 360,000); AID 588342, 2011;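 also: plate controls were vehicle for no effect and reference inhibitor for full effect; nearly all actives have a fitted effect of over 55% in size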
Target sequence (P08659 whole entry, looked up): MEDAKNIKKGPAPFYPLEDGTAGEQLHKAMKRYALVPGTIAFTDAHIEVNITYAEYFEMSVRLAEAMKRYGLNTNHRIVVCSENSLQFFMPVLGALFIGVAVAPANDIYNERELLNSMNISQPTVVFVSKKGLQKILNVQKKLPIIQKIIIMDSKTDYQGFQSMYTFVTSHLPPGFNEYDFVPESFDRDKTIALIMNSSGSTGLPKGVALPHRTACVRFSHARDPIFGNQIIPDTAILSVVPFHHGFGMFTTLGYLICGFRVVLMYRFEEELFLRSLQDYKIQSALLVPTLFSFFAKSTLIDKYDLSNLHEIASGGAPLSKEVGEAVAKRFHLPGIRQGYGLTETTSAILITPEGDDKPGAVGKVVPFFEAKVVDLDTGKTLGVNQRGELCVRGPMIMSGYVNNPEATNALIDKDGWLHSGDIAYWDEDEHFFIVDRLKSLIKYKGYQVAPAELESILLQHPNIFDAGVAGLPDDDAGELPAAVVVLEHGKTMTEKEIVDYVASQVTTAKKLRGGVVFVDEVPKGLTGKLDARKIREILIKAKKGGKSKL
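Purified P. pyralis luciferase (10nM final) with 10uM D-luciferin and 10uM ATP (Km levels) in 50mM Tris acetate pH 7.5, 10mM Mg acetate, 0.01% Tween-20, 0.05% BSA; qHTS 6-point titration, ~60 µM downward; luminescence read.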
Rab9 prom act: qHTS Assay for Rab9 Promoter Activators. Huh7 Rab9 promoter-luciferase reporter, luminescence, 24 h. Potency, µM (series often up to 9.22 µM), inactives show at the highest dose activation, negative = inhibition, hits mostly activators. actives 2.8% (n = 320,000). AID 485297, 2010; also: % of control where 0% means no effect; nearly all actives have a fitted effect of over 60% in size
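Using Huh7 cells stably transfected with Rab9 promoter–luciferase, compounds were incubated 24 h at 37 °C, 5% CO2; luciferase luminescence was read 10 min after reagent addition.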
NPC1 promoter act: qHTS Assay for NPC1 Promoter Activators; actives 2.4% (n = 320,000); Potency, µM (titrated, usually from 9.22 µM), for inactives: at the highest dose activation, usual class: activators; AID 485313, 2010; Huh7 NPC1 promoter luciferase reporter, 24 h; also: % of control where 0% means no effect; nearly all actives have a fitted effect of over 60% in size
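Compounds in DMSO were transferred onto Huh7 NPC1-luciferase reporter cells pre-incubated 2 h; after 24 h at 37 °C, Amplite reagent was dispensed and luminescence recorded 10 min later.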
Numbers without * were called inactive; ? = inconclusive; nt = no result given; [ ] = dose if it differs, or a comment. Most compounds without a hit are left out; they make up all but 7.4% or so of the library. Calls follow the shape of the dose curve; as a rule, active = well fitted curve in the direction sought with a large enough effect; inconclusive = small, poorly fitted or top-dose-only effect, or another doubt; inactive = no such curve, though single readings can be large; an effect the other way counts as inactive or inconclusive. Potency is read from the fitted curve at half-maximal effect.

SMILES | ELG1 genotox | SMN2 splice up | FLuc modulator | Rab9 prom act | NPC1 promoter act
Clc1c(CSc2nc3ccccc3o2)nc2ccccn12 | 2.6µM* | 14µM* | 1.9µM* | 2µM* | 1.6µM*
COc1cccc(NC(=O)CN2C(=O)c3cccc4cccc2c34)c1 | nt | -7% | 3% | nt | nt
Cc1ccc(-n2nc3ccc(NC(=O)c4ccco4)cc3n2)cc1 | 15µM* | 1% | 9.5µM* | ? | 19%
Cc1cnc(-c2nnc(N(C)C(=O)C3CCCO3)s2)cn1 (stereo not given) | 13% | -13% | -13% | 28% | 20%
COc1ccc(S(=O)(=O)N2CCN(Cc3ccc4c(c3)OCO4)CC2)cc1OC | nt | -9% | -7% | nt | nt
Cc1nn(-c2ccccc2)c(Cl)c1/C=N/O | 8% | ? | ? | 0% | -6%
Nc1nc(Nc2cccc(Cl)c2)sc1C(=O)c1ccc(F)cc1 | nt | nt | -10% | nt | nt
CC1CCN(Cc2c(O)ccc3c(=O)c(-c4ccc(Cl)cc4)c(C(F)(F)F)oc23)CC1 | nt | -3% | 0% | nt | nt
Cc1ccc(CNC(=O)c2ccc[nH]2)cc1 | 3% | 5% | -3% | 2% | -12%
CCCCNc1nc(C)nc2c1nc(-c1ccccc1)n2CCCN(CC)CC | nt | -3% | nt | nt | nt
COc1ccc(NC2=Nc3cccc4cccc2c34)cc1OC | -3% | -9% | ? | -2% | 6%
c1ccc(-c2noc(-c3ccno3)n2)nc1 | 9% | nt | -10% | 28% | 16%
Cc1ccc(NC(=O)Nc2cccc(C)n2)cc1 | ? | 16µM* | 2.4µM* | 24% | 0%
Nc1nc(SCc2ccccc2)ns1 | 18µM* | 13µM* | ? | ? | 28%
Cc1ccccc1Nc1cc(C)c2c(O)cccc2n1 | 0% | -6% | 19µM* | -10% | -1%
Cc1ccc(OC(C)C(=O)N2CCN(CCc3ccncc3)CC2)cc1C (stereo not given) | nt | nt | -5% | nt | nt
Cc1ccc2nc(N3CCOCC3)c(C=O)cc2c1 | ? | nt | 21µM* | 13% | 23%
COc1cc(OC)c(NC(=O)c2noc3c2CSc2ccccc2-3)cc1Cl | nt | nt | -9% | nt | nt
C=CCN=c1scc(-c2ccc3c(c2)NC(=O)CO3)n1/N=C(\C)c1ccccn1 | -7% | -65% | 6% | -39% | -33%
C[C@H](Br)C(=O)Nc1ccc(C(=O)O)c(O)c1 | nt | -9%[9.22 µM] | nt | nt | nt
Cc1ccc2sc(NC(=O)C3CC3)nc2c1C | ? | nt | 17µM* | ? | ?
C=CCOC(=O)N[C@H](c1ccccc1)C(C(C)=O)C(C)=O | nt | 8% | nt | nt | nt
Cc1ccc(C(=O)N/N=C\C2CC=CCC2)cc1[N+](=O)[O-] (stereo not given) | 3% | nt | -19% | -8% | 1%
CN(CCc1ccccn1)c1ccc2c(c1)C(=O)c1ccccc1-2 | nt | 15%[9.22 µM] | nt | nt | nt
COC(=O)c1ccc(-c2noc(CN(C)CC3CCCCO3)n2)cc1 (stereo not given) | 5% | 10µM* | -4% | 29% | 7%
SMILES | ELG1 genotox | SMN2 splice up | FLuc modulator | Rab9 prom act | NPC1 promoter act
O=C(CNC(=O)c1cn2ccccc2n1)Nc1ccc(F)c(F)c1 | 8.2µM* | nt | 17µM* | 2.2µM* | ?
Cc1ccc(NC(=O)Cn2cc(S(=O)(=O)c3ccc(C)cc3)c(=O)c3cc4c(cc32)OCO4)cc1 | nt | 4% | -6% | nt | nt
CO[C@]12CC(COC(=O)c3cncc(Br)c3)CN(C)[C@@H]1Cc1cn(C)c3cccc2c13 (stereo not given in full) | nt | -11% | nt | nt | nt
COc1ccc(/C=C/C(=O)Nc2cc(-c3nc4ccccc4o3)ccc2OC)cc1 | nt | -8% | ? | nt | nt
CCOC(=O)c1c(NC(=O)c2cc(=O)c3cc(C)ccc3o2)sc2c1CCCC2 | nt | -3% | 0% | nt | nt
CCc1ccc2c(COC(=O)c3n[nH]c4ccccc34)cc(=O)oc2c1 | ? | ? | 5.4µM* | ? | ?
CSc1nsc2nc(=O)c(/C=C3\C(C)=Nc4ccccc43)c(N)n12 | -5% | 7% | 15µM* | 22% | 9%
Cc1ccc(C(=O)Nc2ccc(S(=O)(=O)N3CCOCC3)cc2)cc1C | 0% | nt | 0% | 0% | -8%
CCCOc1ccc(NC(=O)CC2C(=O)N(c3cccc(C)c3)C(=O)N2CCc2ccncc2)cc1 (stereo not given) | nt | nt | 5% | nt | nt
COc1ccc(O)c(/C=N/N2CCCCC2)c1 | ? | nt | 9.5µM* | 2µM* | 3.2µM*
Cc1ccc(-c2nc3ccccc3s2)cc1NC(=O)c1cc(-n2cnnc2)ccc1Cl | ? | 4% | 1.5µM* | 5% | -29%
O=C(CSc1nnc(C2CCCCC2)o1)Nc1ccccc1Cl | ? | nt | ? | 3.5µM* | ?
Nc1ncc(S(=O)(=O)Nc2ccc(F)cc2F)cn1 | nt | nt | 0% | nt | nt
ClC1=C(Cl)C(Cl)(Cl)C(Cl)=C1Cl | nt | 0% | nt | nt | nt
C[C@@]12CCC(=O)C=C1CC[C@@H]1[C@@H]2[C@H](O)C[C@]2(C)[C@@H]1CC[C@]2(O)C(=O)CO | nt | -8%[20.6 µM] | nt | nt | nt
COc1cc(OC)cc(C(=O)Nc2ccc(S(=O)(=O)Nc3onc(C)c3C)cc2)c1 | nt | 5% | ? | nt | nt
O=C(O)[C@H](Cc1c[nH]c2ccccc12)N1C(=O)c2ccccc2C1=O | nt | -20%[9.22 µM] | nt | nt | nt
O=C(Nc1ccccc1)Nc1ccc(Br)c(Cl)c1 | -9% | ? | 6.7µM* | 18% | ?
CC(=O)Nc1ccc(SCC(=O)c2cc(C)n(-c3ccccc3F)c2C)cc1 | ? | -70% | 6µM* | 23% | ?
Cn1cccc1-c1nc2ccc(NC(=O)c3ccco3)cc2[nH]1 | 8% | 36% | 17µM* | 27% | 9%
Fc1cccc(/C=N/Nc2ccccn2)c1 | ? | ? | 12µM* | 3.2µM* | 3.2µM*
Cc1c(/C=N/NC(=O)c2cccnc2)c2ccccn2c1C(=O)c1ccc(F)cc1 | -11% | -24% | 15µM* | -3% | -2%
Cc1cc(C(=O)COC(=O)c2n[nH]c(=O)c3ccccc23)c(C)n1C | ? | nt | 1.7µM* | 24% | 16%
CC(OC(=O)c1ccc([N+](=O)[O-])o1)C(=O)Nc1nc(-c2ccc(F)c(F)c2)cs1 (stereo not given) | 14% | nt | 24µM* | ? | ?
CCC(=O)Nc1cccc(NC(=O)c2ccc(C)cc2Cl)c1 | 4% | 28% | 19µM* | ? | 21%
O=C(O)c1cc(/C=C/C(=O)c2cc(F)ccc2O)c2c(c1)COCO2 | 12% | nt | 30µM* | -2% | 1%
CNC(=O)c1cc2c(s1)-c1ccccc1CC2 | ? | 7.9µM* | 19µM* | ? | ?
CCCn1c(-c2ccc(F)cc2)nc2c(N3CCN(CCC(=O)OCC)CC3)nc(C)nc21 | nt | -9% | nt | nt | nt
